PubChem BioAssay (NCI)
Compounds without any hit were thinned out: in the full panel of roughly 83,000, 20% have a hit.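 Negative percent growth values reflect cell death: -40 means 40% of the cells present at the start died, and -100 means all died.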 Activity calls are given as the source filed them. The calls were made as follows: active = growth percent below 10; inactive = the rest.

Key:
Experiment in all cases: NCI-60 one-dose screen, 48 h (100 = growth as untreated, 0 = no growth, -100 = all killed)
Settings in all cases: 10 µM unless noted
T-47D breast = system: T-47D breast
BT-549 breast = system: BT-549 breast
MDA-MB-435 melanoma = system: MDA-MB-435 melanoma
SW-620 colon = system: SW-620 colon
MCF7 breast = system: MCF7 breast
HCT-116 colon = system: HCT-116 colon
HCC-2998 colon = system: HCC-2998 colon
KM12 colon = system: KM12 colon

Measured: growth

Clc1ccc(-c2cc(-c3ccccc3)nc(N3CCN(CCCNc4ccnc5cc(Cl)ccc45)CC3)n2)cc1
inactive: BT-549 breast 100%
active: T-47D breast -56.1% | MDA-MB-435 melanoma -61.8% | SW-620 colon -42.3% | MCF7 breast -18.5% | HCT-116 colon -79.6% | HCC-2998 colon -73.4% | KM12 colon 3.69%

Cn1c(=O)[nH]c(=O)c2nc3c(nc21)-c1ccccc1C3=O
inactive: T-47D breast 103% | BT-549 breast 104% | MDA-MB-435 melanoma 100% | SW-620 colon 105% | MCF7 breast 87.2% | HCT-116 colon 102% | HCC-2998 colon 101% | KM12 colon 103%

Cc1ccc(S(=O)(=O)c2nc(-c3ccccc3)oc2SCC(N)=O)cc1
inactive: T-47D breast 76.3% | BT-549 breast 106% | MDA-MB-435 melanoma 105% | SW-620 colon 104% | MCF7 breast 96% | HCT-116 colon 85.7% | HCC-2998 colon 105% | KM12 colon 97.9%

CCN(CC)CCn1c2ccc(OC)cc2c2sc3cc(O)ccc3c(=O)c21
active: MCF7 breast 9.43%
inactive: T-47D breast 62.5% | BT-549 breast 62.7% | MDA-MB-435 melanoma 48.8% | SW-620 colon 13.3% | HCT-116 colon 14.2% | HCC-2998 colon 28.2% | KM12 colon 24.6%

Clc1ccc(Nc2nnc(CNc3ccccc3)c3ccccc23)cc1
inactive: SW-620 colon 30.8% | HCC-2998 colon 18.3%
active: T-47D breast 2.82% | BT-549 breast 4.94% | MDA-MB-435 melanoma 4.17% | MCF7 breast 9.2% | HCT-116 colon 9.94% | KM12 colon 8.93%

COC12C=C/C(=C(/C(=O)OCc3csc(SC)n3)C(=O)CCCCCCCCC3(OC)C=C/C(=C(/C(=O)OCc4cnc(SC)s4)C(=O)CCCCCCCC1)O3)O2 (stereo not given)
inactive: T-47D breast 41.9% | BT-549 breast 31.7% | MDA-MB-435 melanoma 10% | SW-620 colon 27.6% | MCF7 breast 23.3% | KM12 colon 18.1%
active: HCT-116 colon 7.05% | HCC-2998 colon -62.4%

Cc1c2ncccc2nc2[nH]c3ccc(OCCN(C)C)cc3c12
inactive: T-47D breast 32.3% | BT-549 breast 63.2% | MDA-MB-435 melanoma 36.8% | SW-620 colon 17.3% | HCT-116 colon 12.6% | HCC-2998 colon 53.3% | KM12 colon 20.9%
active: MCF7 breast 3.49%

Cc1cc(=O)n(C(=S)Nc2ccc(Cl)cc2)c2cc(O)ccc12
inactive: T-47D breast 85.4% | BT-549 breast 119% | MDA-MB-435 melanoma 105% | SW-620 colon 110% | MCF7 breast 98.7% | HCT-116 colon 96% | HCC-2998 colon 100% | KM12 colon 102%

CCOC(=O)c1[nH]cc2c1CCc1sc(Nc3ccccn3)nc1-2
inactive: T-47D breast 55.4% | BT-549 breast 79.4% | MDA-MB-435 melanoma 86.2% | SW-620 colon 103% | MCF7 breast 57.1% | HCT-116 colon 75.7% | HCC-2998 colon 94.6% | KM12 colon 64.3%

Nc1c(Br)cc2c(c1Br)Cc1cc([N+](=O)[O-])ccc1-2
inactive: T-47D breast 58.3% | BT-549 breast 110% | MDA-MB-435 melanoma 108% | SW-620 colon 103% | MCF7 breast 33.8% | HCT-116 colon 95.3% | HCC-2998 colon 104% | KM12 colon 99.1%

Cc1ccc(O)c(NC(=O)c2cccc(Nc3ccnc(C(F)(F)F)c3)c2)c1
inactive: T-47D breast 21% | BT-549 breast 57.9% | MDA-MB-435 melanoma 60.2% | SW-620 colon 90.8% | MCF7 breast 40.7% | HCT-116 colon 34.9% | HCC-2998 colon 74.3% | KM12 colon 75.9%

Nc1cccc(-c2ccc(COc3ccc(CC4SC(=O)NC4=O)cc3)cc2)c1 (stereo not given)
inactive: T-47D breast 50.3% | BT-549 breast 58.7% | SW-620 colon 34.2% | MCF7 breast 37.7% | HCT-116 colon 32.1% | HCC-2998 colon 87.4% | KM12 colon 33.3%
active: MDA-MB-435 melanoma -17.7%

C[C@@H]1CN(c2cnc(C(=O)Nc3cc(F)cc4cccnc34)cn2)C[C@H](C)N1
active: MCF7 breast 9.07%
inactive: T-47D breast 30% | BT-549 breast 102% | MDA-MB-435 melanoma 97% | SW-620 colon 46.2% | HCT-116 colon 13.1% | HCC-2998 colon 91.7% | KM12 colon 83.4%

CC(C)CCC[C@@H](C)[C@H]1CC[C@H]2[C@@H]3CC=C4c5sc(Nc6cc(C(F)(F)F)cc(C(F)(F)F)c6)nc5CC[C@]4(C)[C@H]3CC[C@]12C
inactive: T-47D breast 95.7% | BT-549 breast 98.9% | MDA-MB-435 melanoma 104% | SW-620 colon 100% | MCF7 breast 107% | HCT-116 colon 99.3% | HCC-2998 colon 101% | KM12 colon 102%

CN(C)c1ccc(/C=C2\C=C(c3nc4ccccc4s3)OC2=O)cc1
inactive: T-47D breast 78% | BT-549 breast 110% | MDA-MB-435 melanoma 100% | SW-620 colon 94.7% | MCF7 breast 70.8% | HCT-116 colon 100% | HCC-2998 colon 97.8% | KM12 colon 93.7%

C/C(Cc1ccc(Cl)cc1)=C(\c1ccc(OCCN2CCCCCC2)cc1)c1ccc(OC(=O)c2ccccc2)cc1
inactive: T-47D breast 46.3% | BT-549 breast 56.2% | MDA-MB-435 melanoma 47.6% | SW-620 colon 37.3% | HCC-2998 colon 23.8% | KM12 colon 32%
active: MCF7 breast 9.46% | HCT-116 colon -64.8%

O=C1/C(=C/c2ccc(Cl)cc2)CN(C(=O)C(Cl)Cl)C/C1=C\c1ccc(Cl)cc1
active: T-47D breast -58.3% | BT-549 breast -82.6% | MDA-MB-435 melanoma -95.3% | SW-620 colon -78.9% | MCF7 breast -70.8% | HCT-116 colon -86.6% | HCC-2998 colon -91.8% | KM12 colon -81.9%

COC(=O)/C=C1/SC(=Nc2ccc(F)cc2)N(CCc2c[nH]c3ccc(O)cc23)C1=O
active: BT-549 breast 8.93%
inactive: T-47D breast 23.7% | MDA-MB-435 melanoma 25.4% | SW-620 colon 53.7% | MCF7 breast 17% | HCT-116 colon 23.1% | HCC-2998 colon 45.9% | KM12 colon 38.3%

CCN1C2CCC1/C(=C\c1ccccc1)C(=O)/C2=C/c1ccccc1
inactive: T-47D breast 56.9% | BT-549 breast 48.6% | MDA-MB-435 melanoma 30.7% | SW-620 colon 42.4% | MCF7 breast 25.2% | HCT-116 colon 15.6% | HCC-2998 colon 80.1% | KM12 colon 20.6%

CC(C)Cc1nc(Nc2ccccc2)[nH]c(=O)c1C#N
inactive: T-47D breast 40.8% | BT-549 breast 39% | MDA-MB-435 melanoma 70.6% | SW-620 colon 70.3% | MCF7 breast 53.4% | HCT-116 colon 54.7% | HCC-2998 colon 38.1% | KM12 colon 50.6%

Cc1c2cnccc2c(C)c2c1c1cc(CO)ccc1n2C
active: T-47D breast -21.2% | BT-549 breast -61.6% | MDA-MB-435 melanoma -81.2% | SW-620 colon 2.39% | MCF7 breast -13.9% | HCT-116 colon -7.64% | HCC-2998 colon -65.4% | KM12 colon 1.94%

Cc1ccc2c(c1)sc1nc(-c3c[nH]c4ccccc34)c(Nc3ccccc3)n12
inactive: T-47D breast 96% | BT-549 breast 98.5% | MDA-MB-435 melanoma 97% | SW-620 colon 94.7% | MCF7 breast 98.4% | HCT-116 colon 104% | HCC-2998 colon 106% | KM12 colon 105%

O=C(Nc1cccnc1Nc1ccccc1)c1cn(Cc2cccc(Oc3ccccc3)c2)nn1
active: MDA-MB-435 melanoma -19.3%
inactive: T-47D breast 71.3% | BT-549 breast 66.2% | SW-620 colon 42.4% | MCF7 breast 23.5% | HCT-116 colon 33.1% | HCC-2998 colon 90.1% | KM12 colon 35%

CCCCn1c(NC(C)=O)c(S(=O)(=O)c2ccccc2)c2nc3ccccc3nc21
inactive: T-47D breast 79.9% | BT-549 breast 103% | MDA-MB-435 melanoma 106% | SW-620 colon 109% | MCF7 breast 98.4% | HCT-116 colon 127% | HCC-2998 colon 113% | KM12 colon 103%

Cc1nc2sc(C(=O)Nc3cccc4ccccc34)c(N)c2cc1C(=O)c1ccccc1
inactive: T-47D breast 53.7% | BT-549 breast 15.2% | SW-620 colon 21.9% | MCF7 breast 17.9% | HCT-116 colon 11.3% | HCC-2998 colon 10.3% | KM12 colon 19.1%
active: MDA-MB-435 melanoma -53%

C=C1C(=O)O[C@H]2[C@H]1CC/C(COC(=O)NCc1ccc(Cn3c(=O)sn(-c4ccc(I)cc4)c3=O)cc1)=C\CC[C@@]1(C)O[C@@H]21
inactive: T-47D breast 45.2% | BT-549 breast 74.5% | MDA-MB-435 melanoma 80.9% | MCF7 breast 38.6% | HCT-116 colon 28.3% | HCC-2998 colon 105% | KM12 colon 98.4%
active: SW-620 colon 3.86%

CC(O)CNC(Cc1ccccc1)c1ccc2c(c1)OCO2 (stereo not given)
inactive: T-47D breast 47.2% | BT-549 breast 57.9% | MDA-MB-435 melanoma 99.6% | SW-620 colon 92.8% | MCF7 breast 91.5% | HCT-116 colon 62.1% | HCC-2998 colon 104% | KM12 colon 99.3%

C#Cc1cccc(NC(=O)C2CCCCN2C(=O)CCl)c1 (stereo not given)
active: T-47D breast -4.16% [8.25 µM] | BT-549 breast -55.9% [8.25 µM] | MDA-MB-435 melanoma -57.3% [8.25 µM] | SW-620 colon -59.9% [8.25 µM] | MCF7 breast -7.64% [8.25 µM] | HCT-116 colon -30.7% [8.25 µM] | HCC-2998 colon -18.7% [8.25 µM] | KM12 colon -34.2% [8.25 µM]

c1ccc(-c2nc3ccccc3[nH]2)c(OCCCCCOc2ccccc2-c2nc3ccccc3[nH]2)c1
active: HCT-116 colon -10.4%
inactive: T-47D breast 111% | BT-549 breast 88.5% | MDA-MB-435 melanoma 63.5% | SW-620 colon 18.5% | MCF7 breast 19.8% | HCC-2998 colon 92.2% | KM12 colon 98.6%

Nc1c(Cl)cc(/C=C2\C=Cc3ccccc32)cc1Cl
inactive: T-47D breast 95.6% | BT-549 breast 101% | MDA-MB-435 melanoma 107% | SW-620 colon 111% | MCF7 breast 123% | HCT-116 colon 103% | HCC-2998 colon 98% | KM12 colon 106%
